An excerpt weighted towards active compounds, which were near 3.6% of everything screened.
NPSR antag: qHTS Assay for Antagonists of the Neuropeptide S Receptor: cAMP Signal Transduction | Q6W5P4 | CHO-NPSR cells, cAMP TR-FRET, antagonist mode | Potency, µM (doses to about 38.3 µM), for the others: top-dose activity change, negative = inhibition, hits mostly inhibitors | actives 1% (n = 220,000) | AID 1461, 2008; also: % is scaled to controls: 0 for no effect and ±100 for the full control effect; nearly all actives have a fitted effect of over 50% in size
Target sequence (Q6W5P4 whole entry, looked up): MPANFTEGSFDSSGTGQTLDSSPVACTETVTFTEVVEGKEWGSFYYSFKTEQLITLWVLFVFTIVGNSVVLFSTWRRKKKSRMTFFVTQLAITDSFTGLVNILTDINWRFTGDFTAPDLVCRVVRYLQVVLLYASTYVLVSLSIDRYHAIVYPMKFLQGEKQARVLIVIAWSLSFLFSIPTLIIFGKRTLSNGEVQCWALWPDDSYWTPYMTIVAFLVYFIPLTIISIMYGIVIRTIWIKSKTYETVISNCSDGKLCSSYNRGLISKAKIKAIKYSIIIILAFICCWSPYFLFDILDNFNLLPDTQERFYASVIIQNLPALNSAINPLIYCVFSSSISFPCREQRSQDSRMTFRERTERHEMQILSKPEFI
KAT2A inh: qHTS Assay for Inhibitors of GCN5L2; Histone acetyltransferase KAT2A (Homo sapiens), Q92830; GCN5L2 HAT assay, ThioGlo1 CoA-SH fluorescence; Potency, µM (series often up to 58.9 µM), for the others: at the highest dose activity change, negative = inhibition, most hits filed as inhibitors; actives 0.21% (n = 390,000); also: % is scaled to controls: 0 for no effect and ±100 for the full control effect
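Enzyme at 20nM final was mixed with library compounds for 15 min at room temperature. Peptide H3(1-25) at 75uM, acetyl-CoA at 70uM and ThioGlo1 at 50uM were then added. Plates were read immediately and after 20 min (Ex340nm/Em540nm).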
Epigenetic derep: Quantitative High-Throughput Screen for Regulators of Epigenetic Control | murine LDR cells, GFP reporter derepression, 30 h | Potency, µM (top dose mostly 53.9 µM), inactives show at the highest dose GFP activation, most hits filed as activators | actives 0.2% (n = 280,000) | AID 1865, 2009; also: % of control where 0% means no effect; nearly all actives have a fitted effect of over 60% in size
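Murine LDR cells carrying a silenced, genomically integrated CMV-driven GFP reporter were exposed to compound for 30 hours at 37 C. After PBS washes, GFP-positive cells (20–120 um objects) were counted by laser-scanning microplate cytometry.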
Sfp PPTase inh: qHTS Assay for Inhibitors of Bacillus subtilis Sfp phosphopantetheinyl transferase (PPTase). Potency, µM, for inactives: largest response in the series, negative = inhibition, actives largely listed as inhibitors. actives 3.5% (n = 310,000). 4'-phosphopantetheinyl transferase ffp (Bacillus subtilis), Q9F4F7. AID 1490, 2009. Biochemical Sfp PPTase activity, qHTS;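 also: the enzyme is Sfp with the accession as filed and its product quenches rhodamine fluorescence; 0% = enzyme reaction without inhibitor and -100% = no enzyme wells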
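Reaction rates are the 30-min fluorescence difference (ex 525, em 598 nm) in wells containing 15 nM Sfp, 5 uM rhodamine-CoA and 12.5 uM BHQ-2-YbbR at pH 7.6 with 10 mM MgCl2.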
JMJD2E inh: qHTS Assay for Inhibitors of Human Jumonji Domain Containing 2E (JMJD2E); JMJD2E catalytic domain, FDH-coupled NADH fluorescence (FDH is formaldehyde dehydrogenase); Potency, µM (top dose mostly 57.1 µM), for inactives: at the top dose activity change, negative = inhibition, actives largely listed as inhibitors; actives 1.6% (n = 230,000); Lysine-specific demethylase 4E (Homo sapiens), B2RXH2; AID 2147, 2009; active = well fitted inhibition curve with a large enough effect, not every such curve was filed as active; inconclusive = small, poorly fitted or top-dose-only effect, or another doubt; inactive = no such curve, though single readings can be large or run the other way;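 also: 0% = wells with enzyme and -100% = buffer wells without enzyme; nearly all actives have a fitted effect of over 50% in size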
Target sequence (B2RXH2 1-337 limits assumed): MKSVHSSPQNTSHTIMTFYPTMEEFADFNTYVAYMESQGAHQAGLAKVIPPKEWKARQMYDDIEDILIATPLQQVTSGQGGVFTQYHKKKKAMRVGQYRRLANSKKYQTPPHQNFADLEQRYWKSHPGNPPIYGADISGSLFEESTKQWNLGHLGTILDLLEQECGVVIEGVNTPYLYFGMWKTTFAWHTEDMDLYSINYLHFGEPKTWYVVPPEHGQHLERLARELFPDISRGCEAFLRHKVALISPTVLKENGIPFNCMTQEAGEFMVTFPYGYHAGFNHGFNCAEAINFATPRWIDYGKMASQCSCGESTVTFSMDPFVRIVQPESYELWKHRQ
IMPase Li cell: qHTS Assay for Identifying the Cell-Membrane Permeable IMPase Inhibitors: Potentiation with Lithium; CHO-M1 cells, IP1 TR-FRET (IP-One), carbachol + lithium; Potency, µM (highest dose often 59.4 µM), for inactives: at the top dose activity, negative = IMPase inhibition, most hits filed as inhibitors; actives 0.35% (n = 210,000); AID 1457, 2008;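 also: IP1 builds up when IMPase is blocked and the TR-FRET signal falls; plate controls were basal vehicle for no effect and high inhibitor control for full effect; nearly all actives have a fitted effect of over 50% in size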
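CHO cells stably expressing M1 receptor (2000/well, cultured 16–30 h) treated 30 min at 37C with compound plus low lithium. Cytosolic IP1 by TR-FRET (665/620 ratio and 620 channel) after 10 min lysis; AC50 by Hill fit.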
* hit, by the source's call; ? = inconclusive; / = no result given; ! = not active in a repeat; [ ] = remark or other dose. Unless noted, calls follow the shape of the dose curve; as a rule, active = well fitted curve in the direction sought with a large enough effect; inconclusive = small, poorly fitted or top-dose-only effect, or another doubt; inactive = no such curve, though single readings can be large; an effect the other way counts as inactive or inconclusive. Potency is read from the fitted curve at half-maximal effect.

SMILES | NPSR antag | KAT2A inh | Epigenetic derep | Sfp PPTase inh | JMJD2E inh | IMPase Li cell
O=C(NNc1cc(C(F)(F)F)ccc1Cl)c1ccc(=O)[nH]c1 | / | -21% | / | 56µM* | / | /
C(=C\c1ccccc1)/CSc1nnc(-c2cnccn2)n1Cc1ccco1 | -10%[46.1 µM] | -11% | 1% | 35µM* | -5% | 15%
Fc1cccc(Cl)c1CNc1ccc(N2CCCC2)cc1 | -31% | -5% | 2% | ? | 11µM* | 37%
COc1ccc(-c2c([C@H]3[C@H]4C=CC[C@@H](C)[C@@H]4C(=O)N3Cc3ccccc3)ccc3ccccc23)cc1OC | 6.3µM* | -20% | -2% | -3% | ? | /
CCCCC(=O)NC(=S)NNC(=O)CC#N | 2%[46.1 µM] | 5% | -1% | 10µM* | -6% | 20%[38.3 µM]
Cc1cccc(CCNC(=O)C2CCC(CNS(=O)(=O)c3ccccc3)CC2)c1 (centres undefined) | / | 1% | 0% | / | / | /
COC(=O)c1c(NC(=O)Cn2cnc([N+](=O)[O-])n2)sc2c1CCC(C)C2 (centres undefined) | 14% | -17% | 0% | 32µM* | -2% | -6%
[O-]/C(=C(\C(=S)Nc1cccc2ccccc12)[n+]1ccccc1)c1cccs1 | -1% | -1% | -1% | ? | ? | 9%
O=C(Cc1n[nH]c(=O)[nH]c1=O)N/N=C/c1ccccc1O | -1%[46.1 µM] | -3% | 1% | 16% | 14µM* | 5%[38.3 µM]
Cc1ccccc1NC(=O)CC1SCCNC1=O (centres undefined) | 0%[46.1 µM] | -3% | 1% | 22µM* | -8% | 16%[38.3 µM]
Cc1cc(N(C)Cc2ccccc2)n2nc(-c3ccc(C(C)(C)C)cc3)nc2n1 | / | -5% | -4% | / | / | /
CCC(C)CC(C)CC(C)C(=O)/C=C(/O)C(C)CC(C)C/C=C/C(C)C(O)C(C)C(O)CC1CCC(C)(C)O1 (centres undefined) | / | ? | / | 0% | / | /
CCCCCC(=O)NNC1CC(=O)N(c2ccccc2)C1=O (centres undefined) | -14% | 2% | -1% | 14% | 2% | /
COc1ccc(-c2nc3cnc(N4CCNCC4)nc3n(Cc3cccs3)c2=O)cc1 | / | ? | / | ? | / | 10%
CCc1cccc(NC(=O)Cn2c(C(=O)OC)cc3occc32)c1 | / | -4% | 0% | / | / | /
CC(=O)c1sc(N/N=C\c2ccccc2O)nc1C | 1.6µM* | -10% | 0% | 13% | 28µM* | 14%
C=C(CC)C(=O)c1ccc(OCC(=O)O)c(Cl)c1Cl | ? | ? | ? | 20µM*! | -10% | -1%
Nc1ncnc2c1nc(Br)n2C1OC2COP(=O)(O)O[C@@H]2C1O (some centres undefined) | / | 2% | / | / | / | /
CCN(CC#CCC1(O)c2ccccc2-c2ccccc21)CCO | 1%[46.1 µM] | -7% | -1% | 89µM* | -1% | 8%[38.3 µM]
C=C1C2CC[C@]3(CCC4[C@@]5(C)CCC[C@@]4(CN(CCO)C5)[C@@H]3C2)[C@@H]1O (some centres undefined) | / | / | 0% | 15% | 3% | 5%
Cc1ccc(C(=O)NNC(=O)C(C)Sc2nc(N)cc(N)n2)cc1 (centres undefined) | 2%[46.1 µM] | -3% | -1% | 1% | -6% | 7%[38.3 µM]
COc1cc(/C=C/C(=O)Nc2nnc(C(C)(C)C)s2)cc(OC)c1OC | -8% | -10% | 0% | 50µM* | -6% | 1%
C=CCn1c(O)c(C2=c3ccccc3=NC2=O)s/c1=N/c1nccs1 | -12%[46.1 µM] | -2% | 1% | -2% | -6% | 3%[38.3 µM]
Cc1ccc(-n2nc(-c3ccco3)cc2C(=O)O)cc1 | 3% | 0% | 2% | 22µM* | ? | /
CCN(C(=O)CSc1nnc(Cn2nnc3ccccc32)o1)c1nc(-c2ccccc2)cs1 | -11%[46.1 µM] | -11% | -2% | 17% | -4% | 2%[38.3 µM]
SMILES | NPSR antag | KAT2A inh | Epigenetic derep | Sfp PPTase inh | JMJD2E inh | IMPase Li cell
COc1cccc(CNC(=O)CCC2CCCN(C(=O)c3ccc(OC)o3)C2)c1 (centres undefined) | -5% | -14% | 3% | 50µM* | 1% | 4%
Cc1noc(C)c1-c1ccc2ncnc(NCc3cccnc3)c2c1 | / | -4% | / | 28% | / | 1%
CCN1CCN(CCOc2ccc(Cl)cc2)CC1 | 1% | -5% | 1% | 14µM* | 10% | 16%
N#CC1=C(N)C2=CCCC[C@H]2[C@H](c2ccccc2)C1(C#N)C#N | 5% | -4% | 1% | -9% | -3% | 3%
CN(C)c1ncc2nc(-c3ccc(Cl)cc3)c(=O)n(-c3ccccc3)c2n1 | / | -6% | / | -2% | / | 2.8µM*
Cc1ccc(SCC(CC(C)C)N2CCN(C)CCC2=O)cc1 (centres undefined) | / | / | / | 9% | / | /
COc1ccc(N=Cc2cc(Cc3ccccc3Cl)cc([N+](=O)[O-])c2O)cc1OC | -25% | -7% | -1% | 8% | ? | -13%
Cc1c(C)c2c(c(C)c1O)CCC(C)(COc1ccc(CC3SC(=O)NC3=O)cc1)O2 (centres undefined) | / | ? | 1% | -25% | / | 23%
Cc1ccc(-n2c(=S)[nH]c3sc4c(c3c2=O)CCC4)cc1 | 7.9µM* | 0% | 1% | -29% | 2% | 11µM*
CCc1ccc(NC(=S)Nn2cnnc2)cc1 | 2% | -19% | 0% | 14µM* | -27% | 1%
CCn1c(C)[n+](CCOC(C)=O)c2cc(Cl)c(Cl)cc21 | 4% | -5% | 1% | -21% | 16µM* | 6%
Cc1cccc(C)c1OCc1nnc(NC(=O)CSc2ccc(Cl)cc2)s1 | -45% | 2% | 0% | 1% | 0% | -6%
CCOc1ccc(/C=N/Nc2nc(=O)[nH]nc2C)cc1OC | -9% | -23% | 1% | 25µM* | -12% | 10%
CCN(CC)c1ccc(S(=O)(=O)N2CCOCC2)cc1NC(=O)CN1CCN(Cc2ccccc2)CC1 | -46% | -17% | -3% | 79µM* | 28µM* | /
CC1(C)Cc2c(C#N)c(NCc3ccco3)nc(-c3ccco3)c2CO1 | -2%[46.1 µM] | -12% | -3% | 3.5µM* | ? | 19%[38.3 µM]
